In the library only some 18% were active in any assay of this set; here they are far more common.
TDP1 cell noCPT = qHTS for Inhibitors of human tyrosyl-DNA phosphodiesterase 1 (TDP1): qHTS in cells in absence of CPT; actives 15% (n = 420,000); AID 686978, 2013; Potency, µM (doses to about 46.2 µM), for the others: at the top dose activity change, negative = growth inhibition, most hits filed as inhibitors; DT40 Tdp1-/- hTDP1 cells, no CPT, ATP luminescence, 48 h; also: potency is read from the fitted curve at half-maximal effect; % is scaled to controls: 0 for no effect and ±100 for the full control effect; nearly all actives have a fitted effect of over 55% in size
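Luminescent ATP content (CellTiter-Glo) served as the growth readout. Knockout chicken DT40 cells expressing human TDP1 were exposed to compounds without camptothecin for a minimum 48 hr at 37 °C.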
TGFb SMAD3 inh = TGF-b pathway inhibition; HepG2 CAGA-GFP TGF-b/SMAD3 reporter, GFP fluorescence, 18 h; TGF-beta stimulated, 500 pg/mL final; Potency, µM (titrated, usually from 46.1 µM), inactives show at the top dose activity, negative = inhibition, hits mostly inhibitors; actives 1.2% (n = 410,000); also: potency is read from the fitted curve at half-maximal effect; % is scaled to controls: 0 for no effect and ±100 for the full control effect; nearly all actives have a fitted effect of over 65% in size
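Read-out: total well GFP (ex488/em500-530) summed from mean per-cell fluorescence. Cells: HEPG2 CAGA-GFP, 1% FBS DMEM, 18 h at 37 degrees C with 500 pg/mL final TGF-beta. Unstimulated wells served as the full-inhibition control; stimulated DMSO wells = 0%.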
IL1B secr inh = inflammasome signaling inhibition, IL-1 beta readout; activity change, % at 57.5 µM; actives 4.7% (n = 360,000); THP-1 LPS/ATP IL-1B secretion, AlphaLISA, 16 h; hits give low values; in the data active = activity change below about -50%; inconclusive = mostly about -30% to -49%; also: % is scaled to controls: 0 for no effect and ±100 for the full control effect
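THP-1 cells pretreated 1 hr with compounds (up to 57.5 uM final), then stimulated with LPS (250 ng/mL final) plus ATP (1.25 mM final); secreted IL-1B measured by AlphaLISA after 16 hr, decreased signal indicating inhibition.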
DT40 TDP1 CPT = growth inhibition of DT40 Tdp1-/-;hTDP1 cells with camptothecin (screen for TDP1 inhibitors) | chicken DT40 Tdp1-/-;hTDP1 cells + 20 nM CPT, ATP luminescence, 48 h | Potency, µM (titrated, usually from 46.2 µM), for inactives: at the top dose activity change, negative = growth inhibition, actives largely listed as inhibitors | AID 686979 | actives 12% (n = 420,000); also: potency is read from the fitted curve at half-maximal effect; % is scaled to controls: 0 for no effect and ±100 for the full control effect; nearly all actives have a fitted effect of over 55% in size
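Chicken DT40 Tdp1-/- cells complemented with human TDP1, 400 cells/well, exposed to compounds plus 20 nM camptothecin for at least 48 h at 37 C; viability read as ATP content by CellTiter-Glo luminescence.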
TDP1 inh = TDP1 (human) enzyme inhibition | recombinant TDP1, AlphaScreen DNA substrate cleavage | Potency, µM (titrated, usually from 130 µM), without a hit: at the highest dose activity change, negative = inhibition, hits mostly inhibitors | actives 0.28% (n = 350,000) | AID 485290; also: potency is read from the fitted curve at half-maximal effect; % is scaled to controls: 0 for no effect and ±100 for the full control effect; nearly all actives have a fitted effect of over 40% in size
Target sequence (Q9NUW8 whole entry, looked up): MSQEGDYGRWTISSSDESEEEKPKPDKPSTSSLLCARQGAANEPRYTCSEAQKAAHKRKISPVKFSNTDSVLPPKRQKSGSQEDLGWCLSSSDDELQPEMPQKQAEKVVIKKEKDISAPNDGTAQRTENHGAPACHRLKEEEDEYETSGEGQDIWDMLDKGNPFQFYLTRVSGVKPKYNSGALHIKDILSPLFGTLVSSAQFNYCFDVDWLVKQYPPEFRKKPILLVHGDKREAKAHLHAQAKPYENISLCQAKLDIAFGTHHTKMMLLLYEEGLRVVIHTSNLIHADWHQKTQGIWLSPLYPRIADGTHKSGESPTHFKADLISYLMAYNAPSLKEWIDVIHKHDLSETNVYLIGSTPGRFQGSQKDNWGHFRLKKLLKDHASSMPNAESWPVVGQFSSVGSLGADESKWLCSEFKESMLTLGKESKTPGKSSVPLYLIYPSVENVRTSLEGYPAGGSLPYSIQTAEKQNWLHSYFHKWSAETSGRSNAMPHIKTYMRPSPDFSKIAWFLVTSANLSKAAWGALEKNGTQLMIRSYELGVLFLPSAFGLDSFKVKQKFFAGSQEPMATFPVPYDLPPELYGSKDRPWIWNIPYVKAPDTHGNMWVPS
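Enzyme-compound mixtures sat 15 min at room temperature, followed by a 5 min reaction with 15 nM final substrate and 10 min with AlphaScreen beads. Recombinant human Tdp1 was used at 1 nM final.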
HepG2 viability = counter-screen for TGF-b inhibitors: cytotoxicity in HepG2 cells; actives 0.76% (n = 410,000); HepG2 CAGA-GFP viability, ATP luminescence, 18 h; AID 588856; Potency, µM (series often up to 46.1 µM), for inactives: top-dose activity change, negative = cytotoxicity, usual class: cytotoxic; also: potency is read from the fitted curve at half-maximal effect
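CellTiter-Glo luminescence gave cytotoxicity after 18 hours at 37 degrees C. The cells were HepG2 CAGA-GFP in 1% FBS DMEM, stimulated with 500 pg/mL TGF-beta after compound addition. %Activity was normalised to no-cell wells (complete cell-killing) and DMSO (no toxicity), and curves were fitted and classified.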
An asterisk follows results filed as active. Unless noted, calls follow the shape of the dose curve; as a rule, active = well fitted curve in the direction sought with a large enough effect; inconclusive = small, poorly fitted or top-dose-only effect, or another doubt; inactive = no such curve, though single readings can be large; an effect the other way counts as inactive or inconclusive.

What do the screens show for `O=C(CC1(CC(=O)N2CCOCC2)CCCC1)Nc1ccccc1`?
TDP1 cell noCPT: 26%; TGFb SMAD3 inh: 6%; IL1B secr inh: -15; DT40 TDP1 CPT: 2%; TDP1 inh: 0%; HepG2 viability: -1%

What do the screens show for `O=C(C1CCC(CNS(=O)(=O)c2ccc(Br)s2)CC1)N1CCN(c2ccccc2)CC1` (stereo unspecified)?
TDP1 cell noCPT: inconclusive; TGFb SMAD3 inh: 5%; DT40 TDP1 CPT: 4.6µM*; TDP1 inh: 0%; HepG2 viability: -20%

How did O=C(COc1ccccc1)Nc1c(C(=O)N2CCN(c3ccc(F)cc3)CC2)oc2ccccc12 do in these assays?
TDP1 cell noCPT: inconclusive; TGFb SMAD3 inh: 11%; DT40 TDP1 CPT: inconclusive; TDP1 inh: -4%; HepG2 viability: -10%

What do the screens show for `Cc1cc(Cl)ccc1NC(=O)CN1CCC(C(O)(c2ccccc2)c2ccccc2)CC1`?
TDP1 cell noCPT: inconclusive; TGFb SMAD3 inh: -43%; IL1B secr inh: -61*; DT40 TDP1 CPT: inconclusive; TDP1 inh: 5%; HepG2 viability: -28%

What do the screens show for `O=C(O)c1ccc(S(=O)(=O)N2CCCCCCC2)cc1`?
TDP1 cell noCPT: -5%; TGFb SMAD3 inh: -17%; IL1B secr inh: -12; DT40 TDP1 CPT: 3%; HepG2 viability: -20%

Results for Cc1ccc(S(=O)(=O)Nc2c(Cl)c(Cl)c(O)c3ccccc23)cc1 ?
TDP1 inh: 10%

How did COc1cc(CNCCCN2CCOCC2)c(Br)cc1OCC(=O)Nc1ccccc1C do in these assays?
TDP1 cell noCPT: inconclusive; TGFb SMAD3 inh: 1%; IL1B secr inh: -55*; DT40 TDP1 CPT: inconclusive; TDP1 inh: -5%; HepG2 viability: -9%

How did COc1cc(OC)c(/C=N/N2CCN(c3ccccc3OC)CC2)c(OC)c1 do in these assays?
TDP1 cell noCPT: -1%; TGFb SMAD3 inh: 5%; IL1B secr inh: -3; DT40 TDP1 CPT: -17%; TDP1 inh: 9%; HepG2 viability: -41%

What do the screens show for `Cc1nn(-c2ccccc2)nc1C(=O)Oc1cc(C(F)(F)F)nn1-c1ccccc1`?
TDP1 cell noCPT: -8%; TGFb SMAD3 inh: 44%; IL1B secr inh: -4; DT40 TDP1 CPT: -4%; TDP1 inh: 6%; HepG2 viability: 42%

Results for Cc1[nH]c2ccccc2c1C(C#N)(C#N)C1C(=O)c2ccccc2C1=O ?
TDP1 cell noCPT: 2.1µM*; TGFb SMAD3 inh: 4%; IL1B secr inh: 0; DT40 TDP1 CPT: 2.1µM*; TDP1 inh: 11%; HepG2 viability: -21%

What do the screens show for `COc1ccccc1N1CCN(C(=O)c2oc3ccccc3c2C)CC1`?
TDP1 cell noCPT: 21µM*; TGFb SMAD3 inh: 6%; IL1B secr inh: 45; DT40 TDP1 CPT: 16µM*; TDP1 inh: 6%; HepG2 viability: 0%

Results for CCCS(=O)(=O)N1CC(=O)N(c2cccc(Cl)c2C)C(C)(C(=O)NC2CCCC2)C1 (stereo unspecified) ?
TDP1 cell noCPT: -1%; TGFb SMAD3 inh: -4%; DT40 TDP1 CPT: -22%; TDP1 inh: 5%; HepG2 viability: 3%

What do the screens show for `N#Cc1ccc(C(S(=O)(=O)Cc2ccccc2)S(=O)(=O)Cc2ccccc2)cc1`?
TDP1 cell noCPT: inconclusive; TGFb SMAD3 inh: -4%; IL1B secr inh: -58*; DT40 TDP1 CPT: inconclusive; HepG2 viability: -8%
